HP1b chromo inh = HP1-beta chromodomain-methylated histone interaction inhibition. Potency, µM (highest dose often 114 µM), actives largely listed as inhibitors. 390,000 compounds, 0.56% hits. AlphaScreen HP1-beta / biotin-H3K9me3 peptide binding. P83916; also: nearly all actives have a fitted effect of over 70% in size
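AlphaScreen: HP1-beta (50 nM) preformed 30 min with biotin-H3(1-18)K9me3 peptide (50 nM) in PBS pH 7.4, 0.01% Tween-20. Compound added for 30 min at RT, then streptavidin donor/nickel chelate acceptor beads (10 ug/mL) for 30 min.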
12-LOX inh = blocks human arachidonate 12S-lipoxygenase | Potency, µM (doses to about 108 µM), usual class: inhibitors | AID 1671190 | P18054 | purified 12hLO, xylenol orange hydroperoxide absorbance | 580,000 compounds, 1.1% hits
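Hydroperoxide product was detected by ferrous iron/xylenol orange as the 573 to 405 nm absorbance ratio. Arachidonic acid at 40 uM (final) was turned over for 30 min at room temperature by 150 nM human 12hLO, pH 7.0 Hepes buffer, after 15 min compound preincubation.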
G9a block = G9a (human) methyltransferase inhibition. 350,000 compounds, 8.8% hits. G9a H3K9 monomethylation, AlphaScreen, 2 h. Q96KQ7. Potency, µM (top dose mostly 102 µM), actives largely listed as inhibitors; also: nearly all actives have a fitted effect of over 75% in size
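G9a (20 nM) was preincubated 15 min with compound, then reacted 2 h at room temperature with 500 nM biotin-H3K9 peptide and 20 µM SAM. Monomethyl-H3K9 detected by AlphaScreen using anti-H3K9me1 antibody.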
BAZ2B inh = blocks human BAZ2B | Potency, µM (top dose mostly 114 µM), actives largely listed as inhibitors | 360,000 compounds, 4.4% hits | AlphaScreen BAZ2B-H3K14Ac peptide displacement | AID 504333; also: nearly all actives have a fitted effect of over 60% in size
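Inhibition is scored as reduced AlphaScreen emission. The BAZ2B/b-H3(5-23)K14Ac complex (50 nM each) in PBS pH 7.4, 0.01% Tween-20 meets compound (up to 110 uM) for 30 min at RT before bead addition.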
JMJD2A Tudor = blocks the human JMJD2A Tudor domain | O75164 | AlphaScreen JMJD2A-Tudor / H3K4me3 peptide binding | Potency, µM (highest dose often 114 µM), usual class: inhibitors | 390,000 compounds, 4.4% hits | AID 504339; also: nearly all actives have a fitted effect of over 50% in size
PLK1 PBD block = inhibitors of human PLK1 polo-box domain binding; P53350; Plk1 PBD binding of FITC phosphopeptide, fluorescence polarization; Potency, µM, actives largely listed as inhibitors; 360,000 compounds, 2.8% hits; also: series mostly up to about 57 µM; nearly all actives have a fitted effect of over 65% in size
Hits are given with their value; [ ] = remark or other dose. Shown are actives, neighbours in structure and some others; about 9% of the full set was active somewhere. Calls follow the shape of the dose curve; as a rule, active = well fitted curve in the direction sought with a large enough effect; inconclusive = small, poorly fitted or top-dose-only effect, or another doubt; inactive = no such curve, though single readings can be large; an effect the other way counts as inactive or inconclusive.

Results for CCOC(=O)c1ccc(NC(=O)c2c(NCc3cc(OC)c(OC)cc3OC)sc3c2CCCC3)cc1 ?
HP1b chromo inh: inconclusive; 12-LOX inh: inconclusive; G9a block: 7.08µM; BAZ2B inh: 25.1µM; JMJD2A Tudor: 25.1µM

Results for c1ccc(CNCCN2CCCC2)nc1 ?
12-LOX inh: inactive

What do the screens show for `Cc1cc[n+](-c2[nH]c(=O)sc2/C=N/NC([S-])=Nc2ccccc2)cc1`?
HP1b chromo inh: inconclusive; 12-LOX inh: inactive; G9a block: 28.2µM; BAZ2B inh: inconclusive; JMJD2A Tudor: inconclusive; PLK1 PBD block: inconclusive

What do the screens show for `Cc1cccc(-n2cc[nH]c2=S)c1`?
HP1b chromo inh: inactive; 12-LOX inh: inactive; G9a block: 2.82µM; BAZ2B inh: inactive; JMJD2A Tudor: 5.62µM; PLK1 PBD block: inactive

How did CSc1ncccc1-c1nc2ccccc2[nH]1 do in these assays?
HP1b chromo inh: inactive; 12-LOX inh: inactive; G9a block: 10µM; BAZ2B inh: inactive; JMJD2A Tudor: inactive; PLK1 PBD block: inactive

What do the screens show for `C=CCSc1nnc(NC(=O)CSc2nnc(C)s2)s1`?
HP1b chromo inh: inactive; 12-LOX inh: inactive; G9a block: inactive; BAZ2B inh: inactive; JMJD2A Tudor: inactive; PLK1 PBD block: inactive

What do the screens show for `CCOC(=O)c1c(NC(=S)Nc2ccc(F)cc2)sc2c1CCC2`?
HP1b chromo inh: inactive; 12-LOX inh: inactive; G9a block: inactive; BAZ2B inh: inactive; JMJD2A Tudor: inactive; PLK1 PBD block: inactive

Results for COc1cc2cc(Oc3ccc4ccc(=O)oc4c3)c(=O)oc2cc1O[C@@H]1O[C@H](CO)[C@@H](O)[C@H](O)[C@H]1O ?
HP1b chromo inh: inactive; 12-LOX inh: inactive; JMJD2A Tudor: inactive; PLK1 PBD block: inconclusive

What do the screens show for `Cc1[nH]n(-c2ccccc2)c(=O)c1C=Nc1ccc(S(=O)(=O)N=C(N)N)cc1`?
HP1b chromo inh: inactive; 12-LOX inh: inactive; G9a block: inconclusive; BAZ2B inh: inactive; JMJD2A Tudor: inactive; PLK1 PBD block: inactive

What do the screens show for `O=C(c1ccc2ccccc2c1)N1CCN(Cc2ccccc2)CC1`?
HP1b chromo inh: inactive; 12-LOX inh: inconclusive; G9a block: inactive; BAZ2B inh: inactive; JMJD2A Tudor: inactive; PLK1 PBD block: inactive

How did O=C(NCCN1CCCC1)c1ccc2c(c1)N(Cc1ccc(F)cc1)C(=O)c1ccccc1S2=O (stereo unspecified) do in these assays?
HP1b chromo inh: inactive; 12-LOX inh: inactive; G9a block: 40µM; BAZ2B inh: inactive; JMJD2A Tudor: inactive; PLK1 PBD block: inactive

What do the screens show for `Cc1ccc(C(=O)N/C(=C/C=C\c2ccccc2)C(=O)NCc2ccco2)cc1`?
HP1b chromo inh: inactive; 12-LOX inh: inactive; G9a block: 45µM; BAZ2B inh: inactive; JMJD2A Tudor: inactive; PLK1 PBD block: inactive

Results for Cc1cccc(NC(=O)c2ccccc2Br)n1 ?
HP1b chromo inh: inactive; 12-LOX inh: inconclusive; G9a block: 22µM; BAZ2B inh: inactive; JMJD2A Tudor: inactive; PLK1 PBD block: 27µM

Results for O=c1c(Br)ccc(Br)cc1Br ?
HP1b chromo inh: inactive; 12-LOX inh: inactive; JMJD2A Tudor: inactive; PLK1 PBD block: 0.53µM

How did CCS(=O)(=O)N1Cc2ccccc2CC1C(=O)Nc1nnc(SCc2ccc(C#N)cc2)s1 (stereo unspecified) do in these assays?
HP1b chromo inh: inactive; 12-LOX inh: inactive; G9a block: 45µM; BAZ2B inh: inactive; JMJD2A Tudor: inactive; PLK1 PBD block: inactive

How did O=C(c1cc(-c2ccco2)nc2ccccc12)N1CCN(Cc2ccccc2)CC1 do in these assays?
HP1b chromo inh: inactive; 12-LOX inh: inconclusive; G9a block: inactive[2.33 µM]; BAZ2B inh: inactive; JMJD2A Tudor: inactive; PLK1 PBD block: inactive

Results for Cn1cc(C(=O)O)c(=O)c2cc(S(=O)(=O)N3CCCCC3)ccc21 ?
HP1b chromo inh: inactive; 12-LOX inh: inactive; G9a block: inconclusive; BAZ2B inh: inactive; JMJD2A Tudor: 89µM

Results for CC1CCN(CCCCOc2ccc(C(=O)c3ccccc3)cc2)CC1 ?
HP1b chromo inh: inactive; 12-LOX inh: inactive; G9a block: 35µM; BAZ2B inh: inactive; JMJD2A Tudor: inactive[11.4 µM]; PLK1 PBD block: 27µM
